Data taken from the supplement of paper PMC11732987, “Enantioselective OTUD7B fragment discovery through chemoproteomics screening and high-throughput optimisation” (Communications Chemistry, 2025).

compound: ClCC(=O)NC(C1CC1)C1CC1; test: log2 ratio of Biotin-Ahx-Ub-VS probe labelling (fragment/DMSO); higher = less target engagement (more negative = stronger competition), active = hit call of the paper (q ≤ 0.05, log2 ratio ≤ -1); details: compound concentration: 200 uM; treatment time: 3 h
Method: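 Competitive ABPP in HEK293T cell lysate. Lysates were treated with each chloroacetamide fragment at 200 µM for 3 h, then with Biotin-Ahx-Ub-VS (0.5 µM, 1 h), NeutrAvidin-enriched and analysed by diaPASEF LC-MS/MS. Protein LFQ was median-normalised; average log2 ratio is fragment/DMSO from an unpaired t-test (n=3 treated, n=44 DMSO). Hits: q ≤ 0.05, log2 ratio ≤ -1, unique peptides ≥ 2.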

Chain of UniProt Q8N6M0 (Q8N6M0 whole entry): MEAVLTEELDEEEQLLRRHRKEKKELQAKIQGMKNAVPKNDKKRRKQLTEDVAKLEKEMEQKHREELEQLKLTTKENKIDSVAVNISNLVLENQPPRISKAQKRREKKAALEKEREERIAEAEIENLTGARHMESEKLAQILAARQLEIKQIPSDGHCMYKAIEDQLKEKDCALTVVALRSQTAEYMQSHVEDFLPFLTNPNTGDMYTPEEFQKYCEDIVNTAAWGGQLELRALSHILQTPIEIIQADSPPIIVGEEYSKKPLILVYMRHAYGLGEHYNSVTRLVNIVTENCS
Chain of UniProt Q70EL1 (Q70EL1 whole entry): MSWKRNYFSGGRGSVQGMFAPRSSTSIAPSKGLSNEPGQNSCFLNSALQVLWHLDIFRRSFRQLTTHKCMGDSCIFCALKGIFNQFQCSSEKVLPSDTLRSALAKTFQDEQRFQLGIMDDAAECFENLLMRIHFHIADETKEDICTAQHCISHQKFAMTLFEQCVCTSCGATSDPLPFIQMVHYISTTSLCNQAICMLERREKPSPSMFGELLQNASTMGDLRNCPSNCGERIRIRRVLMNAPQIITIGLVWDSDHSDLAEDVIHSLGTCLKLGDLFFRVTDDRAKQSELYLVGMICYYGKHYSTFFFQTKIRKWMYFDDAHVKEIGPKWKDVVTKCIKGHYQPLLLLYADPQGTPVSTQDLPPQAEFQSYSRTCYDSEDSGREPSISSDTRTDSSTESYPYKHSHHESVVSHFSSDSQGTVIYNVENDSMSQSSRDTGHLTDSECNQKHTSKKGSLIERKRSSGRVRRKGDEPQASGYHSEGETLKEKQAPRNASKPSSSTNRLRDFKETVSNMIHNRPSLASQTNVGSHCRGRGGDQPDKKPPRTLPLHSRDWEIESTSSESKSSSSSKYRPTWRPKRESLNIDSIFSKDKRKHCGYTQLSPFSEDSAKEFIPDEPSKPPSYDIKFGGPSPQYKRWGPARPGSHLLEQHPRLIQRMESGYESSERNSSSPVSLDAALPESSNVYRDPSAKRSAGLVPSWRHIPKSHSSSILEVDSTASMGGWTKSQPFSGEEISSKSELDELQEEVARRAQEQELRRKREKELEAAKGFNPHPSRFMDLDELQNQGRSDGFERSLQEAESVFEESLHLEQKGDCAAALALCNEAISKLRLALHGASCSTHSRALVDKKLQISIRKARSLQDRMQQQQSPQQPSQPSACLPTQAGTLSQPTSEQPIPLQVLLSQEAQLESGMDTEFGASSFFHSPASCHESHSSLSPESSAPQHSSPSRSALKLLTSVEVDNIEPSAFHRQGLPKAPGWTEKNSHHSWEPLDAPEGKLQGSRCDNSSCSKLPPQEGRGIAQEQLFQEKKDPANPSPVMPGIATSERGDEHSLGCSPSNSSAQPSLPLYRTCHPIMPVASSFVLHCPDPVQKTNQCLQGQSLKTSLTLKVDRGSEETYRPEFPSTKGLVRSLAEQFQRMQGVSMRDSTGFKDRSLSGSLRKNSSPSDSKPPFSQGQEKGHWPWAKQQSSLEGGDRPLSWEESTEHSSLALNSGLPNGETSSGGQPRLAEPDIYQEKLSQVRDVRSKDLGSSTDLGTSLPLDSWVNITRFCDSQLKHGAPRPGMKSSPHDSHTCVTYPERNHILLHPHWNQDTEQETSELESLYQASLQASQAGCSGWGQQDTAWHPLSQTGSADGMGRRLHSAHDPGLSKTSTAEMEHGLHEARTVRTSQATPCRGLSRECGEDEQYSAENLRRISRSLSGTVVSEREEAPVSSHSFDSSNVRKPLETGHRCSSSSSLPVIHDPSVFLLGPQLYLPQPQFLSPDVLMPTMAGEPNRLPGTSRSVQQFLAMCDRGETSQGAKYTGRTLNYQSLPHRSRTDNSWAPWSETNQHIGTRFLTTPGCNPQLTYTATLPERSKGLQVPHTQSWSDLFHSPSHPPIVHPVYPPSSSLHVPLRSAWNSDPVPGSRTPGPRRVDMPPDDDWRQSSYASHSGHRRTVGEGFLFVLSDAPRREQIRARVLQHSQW
Chain of UniProt O94966 (O94966 whole entry): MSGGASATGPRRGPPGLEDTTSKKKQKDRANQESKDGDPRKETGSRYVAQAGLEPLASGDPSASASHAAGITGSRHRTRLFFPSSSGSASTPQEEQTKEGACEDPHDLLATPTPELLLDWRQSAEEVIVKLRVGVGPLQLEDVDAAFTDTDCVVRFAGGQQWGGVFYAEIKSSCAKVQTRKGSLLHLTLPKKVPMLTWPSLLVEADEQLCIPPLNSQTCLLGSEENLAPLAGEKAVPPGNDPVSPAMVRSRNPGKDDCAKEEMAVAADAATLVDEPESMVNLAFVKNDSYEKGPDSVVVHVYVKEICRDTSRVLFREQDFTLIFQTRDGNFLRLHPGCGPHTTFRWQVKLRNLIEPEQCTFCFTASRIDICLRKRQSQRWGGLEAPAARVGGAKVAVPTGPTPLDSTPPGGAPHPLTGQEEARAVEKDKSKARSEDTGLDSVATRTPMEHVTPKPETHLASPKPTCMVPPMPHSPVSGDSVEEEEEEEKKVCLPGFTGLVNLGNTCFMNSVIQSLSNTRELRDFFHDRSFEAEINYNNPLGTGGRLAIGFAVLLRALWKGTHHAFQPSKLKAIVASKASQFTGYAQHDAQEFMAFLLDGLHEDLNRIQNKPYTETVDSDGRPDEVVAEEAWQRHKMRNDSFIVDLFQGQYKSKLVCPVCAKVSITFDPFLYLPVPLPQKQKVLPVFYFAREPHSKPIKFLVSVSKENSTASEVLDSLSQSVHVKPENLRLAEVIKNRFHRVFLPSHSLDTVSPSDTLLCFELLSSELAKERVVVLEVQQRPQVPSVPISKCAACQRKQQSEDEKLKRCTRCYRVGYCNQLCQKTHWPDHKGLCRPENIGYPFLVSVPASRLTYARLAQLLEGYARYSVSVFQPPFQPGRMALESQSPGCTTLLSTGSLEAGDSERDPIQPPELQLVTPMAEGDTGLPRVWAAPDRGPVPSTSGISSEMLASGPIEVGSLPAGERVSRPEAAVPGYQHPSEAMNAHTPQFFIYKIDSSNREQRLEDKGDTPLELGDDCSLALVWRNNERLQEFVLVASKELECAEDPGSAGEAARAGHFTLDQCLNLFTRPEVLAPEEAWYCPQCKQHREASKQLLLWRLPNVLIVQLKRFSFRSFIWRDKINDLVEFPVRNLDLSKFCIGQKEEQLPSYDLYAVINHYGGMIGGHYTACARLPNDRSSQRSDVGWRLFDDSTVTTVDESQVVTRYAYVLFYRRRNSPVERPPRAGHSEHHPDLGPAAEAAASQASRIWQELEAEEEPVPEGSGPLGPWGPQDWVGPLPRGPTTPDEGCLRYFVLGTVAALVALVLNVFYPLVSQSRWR
Chain of UniProt P40818 (P40818 whole entry): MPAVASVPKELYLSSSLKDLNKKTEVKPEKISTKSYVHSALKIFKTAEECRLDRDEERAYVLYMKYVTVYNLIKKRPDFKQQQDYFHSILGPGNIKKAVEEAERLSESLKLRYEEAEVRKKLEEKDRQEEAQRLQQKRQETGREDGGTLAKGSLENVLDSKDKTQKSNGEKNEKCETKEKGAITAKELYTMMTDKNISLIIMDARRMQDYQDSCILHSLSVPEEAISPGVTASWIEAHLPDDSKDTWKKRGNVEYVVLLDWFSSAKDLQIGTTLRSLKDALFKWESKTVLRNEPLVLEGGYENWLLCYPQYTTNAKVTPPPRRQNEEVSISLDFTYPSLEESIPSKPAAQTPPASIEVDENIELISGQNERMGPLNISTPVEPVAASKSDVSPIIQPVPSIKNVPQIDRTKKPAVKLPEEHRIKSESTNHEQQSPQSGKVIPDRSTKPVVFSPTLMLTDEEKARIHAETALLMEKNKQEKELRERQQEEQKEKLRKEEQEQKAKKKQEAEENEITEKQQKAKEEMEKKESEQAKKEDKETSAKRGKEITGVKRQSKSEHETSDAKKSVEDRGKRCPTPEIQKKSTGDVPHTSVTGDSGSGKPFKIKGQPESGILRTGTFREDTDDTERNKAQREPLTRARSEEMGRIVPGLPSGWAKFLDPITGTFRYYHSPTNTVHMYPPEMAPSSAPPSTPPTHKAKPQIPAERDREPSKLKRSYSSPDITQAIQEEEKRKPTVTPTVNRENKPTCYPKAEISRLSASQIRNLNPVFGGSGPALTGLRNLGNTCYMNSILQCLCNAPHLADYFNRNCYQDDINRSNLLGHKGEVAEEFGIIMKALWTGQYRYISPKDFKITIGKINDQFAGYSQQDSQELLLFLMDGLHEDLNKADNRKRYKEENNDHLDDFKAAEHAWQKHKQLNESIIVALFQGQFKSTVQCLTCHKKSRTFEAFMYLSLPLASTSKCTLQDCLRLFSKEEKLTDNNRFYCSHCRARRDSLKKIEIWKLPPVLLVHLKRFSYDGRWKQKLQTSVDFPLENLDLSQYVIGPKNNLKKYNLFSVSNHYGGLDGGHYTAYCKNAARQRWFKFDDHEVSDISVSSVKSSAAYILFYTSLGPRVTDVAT
Chain of UniProt Q5T2D3 (Q5T2D3 whole entry): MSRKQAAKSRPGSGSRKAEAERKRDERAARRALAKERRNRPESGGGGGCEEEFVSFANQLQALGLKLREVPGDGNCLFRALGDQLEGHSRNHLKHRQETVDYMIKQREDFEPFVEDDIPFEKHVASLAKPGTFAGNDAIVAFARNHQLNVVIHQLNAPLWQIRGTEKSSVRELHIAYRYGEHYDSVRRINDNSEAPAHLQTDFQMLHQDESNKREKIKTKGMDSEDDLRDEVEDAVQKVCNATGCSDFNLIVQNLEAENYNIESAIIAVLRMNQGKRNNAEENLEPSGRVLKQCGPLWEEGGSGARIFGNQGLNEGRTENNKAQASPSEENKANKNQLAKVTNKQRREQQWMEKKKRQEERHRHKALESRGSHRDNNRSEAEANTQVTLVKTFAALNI
Chain of UniProt P15374 (P15374 whole entry): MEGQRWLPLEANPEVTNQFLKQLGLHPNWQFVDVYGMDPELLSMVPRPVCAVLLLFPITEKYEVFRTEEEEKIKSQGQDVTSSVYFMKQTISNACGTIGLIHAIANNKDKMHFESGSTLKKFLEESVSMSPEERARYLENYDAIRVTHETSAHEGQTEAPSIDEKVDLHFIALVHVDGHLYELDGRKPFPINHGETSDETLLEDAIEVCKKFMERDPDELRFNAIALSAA

Row | Target | log2 ratio of Biotin-Ahx-Ub-VS probe labelling
1 | UCHL3 (UniProt P15374) | 0.117 (inactive)
2 | USP10 (UniProt Q14694) | -0.045 (inactive)
3 | YOD1 (UniProt Q5VVQ6) | -0.0299 (inactive)
4 | UniProt Q9UGI0 | -0.0131 (inactive)
5 | USP5 (UniProt P45974) | -0.319 (inactive)
6 | USP8 (UniProt P40818) | -0.0528 (inactive)
7 | BAP1 (UniProt Q92560) | -0.654 (inactive)
8 | OTUD4 (UniProt Q01804) | -0.457 (inactive)
9 | UniProt O00487 | -0.179 (inactive)
10 | OTUD6B (UniProt Q8N6M0) | -0.29 (inactive)
11 | VCPIP1 (UniProt Q96JH7) | -0.276 (inactive)
12 | USP22 (UniProt Q9UPT9) | -0.16 (inactive)
13 | USP19 (UniProt O94966) | -0.198 (inactive)
14 | EIF3H (UniProt O15372) | -0.0951 (inactive)
15 | UniProt Q8TE49 | -0.531 (inactive)
16 | USP25 (UniProt Q9UHP3) | -0.502 (inactive)
17 | UniProt Q9P2H5 | -0.0753 (inactive)
18 | PRPF8 (UniProt Q6P2Q9) | 0.0738 (inactive)
19 | UniProt P51784 | -0.304 (inactive)
20 | USP7 (UniProt Q93009) | -0.307 (inactive)

Row | Target | log2 ratio of Biotin-Ahx-Ub-VS probe labelling
21 | USP14 (UniProt P54578) | -0.411 (inactive)
22 | USP42 (UniProt Q9H9J4) | -0.0349 (inactive)
23 | USP34 (UniProt Q70CQ2) | -0.194 (inactive)
24 | USP15 (UniProt Q9Y4E8) | -0.268 (inactive)
25 | USP46 (UniProt P62068) | 0.045 (inactive)
26 | USP39 (UniProt Q53GS9) | -0.194 (inactive)
27 | OTUD7B (UniProt Q6GQQ9) | -1.44 (active)
28 | ALG13 (UniProt Q9NP73) | 0.189 (inactive)
29 | USP54 (UniProt Q70EL1) | -0.749 (inactive)
30 | UniProt Q5T2D3 | -0.0205 (inactive)
31 | USP4 (UniProt Q13107) | -0.162 (inactive)
32 | COPS5 (UniProt Q92905) | -0.232 (inactive)
33 | PSMD7 (UniProt P51665) | -0.0309 (inactive)
34 | USP9X (UniProt Q93008) | -0.125 (inactive)
35 | FAM105A (UniProt Q9NUU6) | -0.0106 (inactive)
36 | USP36 (UniProt Q9P275) | -0.148 (inactive)
37 | OTUD5 (UniProt Q96G74) | -0.0756 (inactive)
38 | UCHL1 (UniProt P09936) | -1.28 (active)
39 | UniProt O00507 | -0.0912 (inactive)
40 | USP47 (UniProt Q96K76) | -0.205 (inactive)
